# Compound activity deposited in PubChem BioAssay by several laboratories.
# Hits are enriched below; roughly 28% of the tested compounds scored in any of these assays.
# CYP2C19 act: cytochrome P450 2C19 (human) activation | P33261 | recombinant CYP2C19, luciferin-H EGE luminescence; stronger effect = higher value; 0 = fully inhibited enzyme, 1 = untreated enzyme | activation factor at 5 µM | 96,000 tested, under 10 active | AID 1025;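 active = activation factor of at least 2 at 5 µM in the primary screen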;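 note: 0 = wells with 2.5 mM tranylcypromine and 1 = vehicle-only wells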
# D1 mod: allosterically modulates the human D1 dopamine receptor; HEK293 D1, CRE-luciferase, dopamine EC30 potentiation; actives deviate in either direction; B-score at 10 µM; hit rate 5.9% among 58,000; P21728;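 active = luminescence count or its row- and column-corrected plate score outside the 99.7% band of the plate's sample wells, on either side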
# CYP2C9 act: increases human cytochrome P450 2C9 activity. hit rate 1.4% among 96,000. AID 1024. recombinant CYP2C9, luciferin-H conversion, luminescence; stronger effect = higher value; factor 1 = untreated enzyme, 0 = blocked. P11712. activation factor at 5 µM;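 active = activation factor of 2 or more for CYP2C9 at a 5 µM dose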;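 note: 0 = sulfaphenazole-blocked wells and 1 = vehicle-only wells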
# CYP2C19 inh: blocks human cytochrome P450 2C19. P33261. CYP2C19 Supersomes, luciferin-H EGE luminescence, 30 min. inhibition, % at 5 µM. hit rate 21% among 96,000. AID 778;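 active = CYP2C19 inhibition above a set limit at 5 µM in the primary screen, cut at about 50% in these data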;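 note: plate controls were negative control wells for no effect and 2.5 mM tranylcypromine positive control for full effect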
# CYP2C9 inh: inhibitors of human CYP2C9 | P11712 | CYP2C9 Supersomes, luciferin-H conversion, luminescence | inhibition, % at 5 µM | hit rate 20% among 96,000 | AID 777;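 active = blocking of liver enzyme CYP2C9 beyond about 50% at 5 µM, limit read from the data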
# hDAT+cocaine: modulates human dopamine transporter uptake under cocaine; Q01959; B-score at 10 µM; hit rate 1.3% among 110,000; LLC-PK1 hDAT cells, [14C]-dopamine uptake with cocaine IC80; actives deviate in either direction; AID 449768;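 active = Z score or B-score, a plate-position-corrected score, falls beyond the plate's 99.7% confidence bounds, in either direction; inactive = both scores lie inside the 99.7% bounds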;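 note: scored against the spread of the other compound wells on the same plate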
# Target sequence (Q01959 whole entry, looked up): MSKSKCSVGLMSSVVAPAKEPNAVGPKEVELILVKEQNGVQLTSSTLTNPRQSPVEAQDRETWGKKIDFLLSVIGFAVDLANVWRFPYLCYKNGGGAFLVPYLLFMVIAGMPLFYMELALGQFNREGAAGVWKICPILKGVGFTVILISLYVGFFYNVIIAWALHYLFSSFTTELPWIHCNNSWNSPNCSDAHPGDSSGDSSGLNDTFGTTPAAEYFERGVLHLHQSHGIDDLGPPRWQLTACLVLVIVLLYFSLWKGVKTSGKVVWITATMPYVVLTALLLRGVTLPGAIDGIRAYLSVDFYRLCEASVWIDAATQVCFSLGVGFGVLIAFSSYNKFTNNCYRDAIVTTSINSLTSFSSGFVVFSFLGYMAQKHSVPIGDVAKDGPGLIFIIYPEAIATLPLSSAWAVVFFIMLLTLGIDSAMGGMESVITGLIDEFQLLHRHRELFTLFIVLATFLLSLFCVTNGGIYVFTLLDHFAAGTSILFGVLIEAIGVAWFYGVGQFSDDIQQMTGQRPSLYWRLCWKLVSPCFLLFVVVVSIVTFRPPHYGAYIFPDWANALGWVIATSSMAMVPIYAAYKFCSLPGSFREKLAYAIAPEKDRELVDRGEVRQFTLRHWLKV
# D1 mod confirm: confirmation of human D1 dopamine receptor allosteric modulators. shares compounds with D1 mod. luminescence at 10 µM. HEK293 D1 CRE-luciferase, dopamine EC30 potentiation; stronger effect = higher value. hit rate 88% among 2,200;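 active = luminescence in either of two replicates above the same-plate mean plus 3 SD of the low-dose dopamine control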
# D1 no dopamine: activates D1 CRE-luciferase signal without dopamine present | shares compounds with D1 mod | HEK293 D1 CRE-luciferase, luminescence, no dopamine; stronger effect = higher value | luminescence at 10 µM | hit rate 0.8% among 1,900 | AID 646; in the data active = luminescence above about 3900
# Isoprot counter: counter-screen for D1 modulators: isoproterenol response in HEK293 cells; HEK293 D1 CRE-luciferase, isoproterenol EC30 counter-screen; shares compounds with D1 mod; hit rate 63% among 2,200; calls only at 10 µM;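 active = luminescence in either replicate above plate mean of wells with a partly effective reference agonist dose plus 3 SD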;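 note: isoproterenol raises cAMP through native beta-adrenoceptor Gs so signal bypasses D1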
# An asterisk follows results filed as active; i = inactive; / = not tested or not shown; + = active, no number.
SMILES,CYP2C19 act,D1 mod,CYP2C9 act,CYP2C19 inh,CYP2C9 inh,hDAT+cocaine,D1 mod confirm,D1 no dopamine,Isoprot counter
Cc1cc2c(C)nc3ccccc3c2o1,/,/,/,/,/,2,/,/,/
CC(C)(C)NCC(O)c1cc(O)cc(O)c1 (stereo unspecified),/,8.1*,/,/,/,0.25,7100*,2544,+
CC(C)Cc1nc(N2CCN(C(=O)C(C)C)CC2)c(C#N)c2c1CCC2,0.2,4.5*,0.2,84*,81*,1.7,7400*,1544,i
C=CCOC(=O)C1=C[C@H](c2ccc(Br)cc2)C[C@H](OCc2ccc(CO)cc2)O1,/,/,/,/,/,-0.017,/,/,/
Cc1cccc(C2NC(=O)c3c(sc(C)c3C)N2)c1O (stereo unspecified),1.1,/,1.6,-5,-59,0.72,/,/,/
CCOCC(=O)Nc1nnc(Cc2ccc(OC)c(OC)c2)s1,0.9,7.8*,1.4,10,-36,-0.66,12160*,/,+
COc1ccc(/C=N/n2cnnc2SCCO)cc1OC,0.8,2.6*,0.8,17,18,-1.1,14424*,1384,+
O=C(CN1CCOc2ccccc21)NCc1ccco1,0.5,/,0.6,46,41,-0.0097,/,/,/
O=C(c1ccco1)N1CCN(c2nc(C3CC3)nc3sc4c(c23)CCCC4)CC1,0.6,6.9*,0.3,36,70*,0.2,15256*,1564,i
CCOc1cc(-c2noc(-c3cccnc3)n2)ccc1OC,1,19*,1.3,2,-30,0.3,21224*,/,+
CCn1c(SCC(=O)NCc2ccco2)nnc1-c1c[nH]c2ccccc12,0.8,/,0.8,20,20,0.23,/,/,/
COC(=O)Cc1cc(=O)[nH]c(/N=C(\N)Nc2ccccc2)n1,1,/,1.1,0,-6,0.43,/,/,/
COc1n[nH]c2nncnc12,1.2,-0.48,1.2,-21,-24,0.36,/,/,/
COc1ccccc1C(=O)Nc1nnc(-c2ccco2)s1,0.7,/,1.3,33,-33,-0.16,/,/,/
Cc1ccc(NC(=O)c2cccc(OCc3c(C)noc3C)c2)c(C)c1,0.2,4.6*,0.1,81*,88*,-0.0029,5064,1592,i
CCCCOc1cc(C)nc(NCc2ccccc2)n1,0.5,10*,0.6,48,36,0.11,5728*,1592,i
CCCn1c(SCC(=O)Nc2ccccc2C(=O)OC)nc2c1c(=O)n(C)c(=O)n2C,0.7,8.5*,0.3,34,72*,-0.42,12220*,1740,+
Cc1ccc(NC(=O)COc2ccc(/C(N)=N/O)cc2)cc1C,/,-0.45,/,/,/,/,/,/,/
CCOc1ccc(-c2noc(-c3cccnc3)n2)cc1OC,0.8,4.3*,1,21,3,/,10956*,1728,i
N#CCCCCn1c(-c2cncs2)nc2ccccc21,0.4,4.7*,1.1,56*,-9,0.57,17344*,1684,+
COc1nc2c(C)cccc2cc1-c1noc(-c2ccco2)n1,0.8,-0.43,0.8,23,15,-0.21,/,/,/
Cc1ccc(CCNS(=O)(=O)c2cnc[nH]2)cc1,0.3,3.2*,0,73*,98*,0.0069,6464*,1552,i
CC(C)C[C@H](NC(=O)OC(C)(C)C)C(=O)N/N=C/C1=Cc2ccccc2OC1C (stereo partly specified),0.9,/,0.6,8,42,0.45,/,/,/
Cn1ccnc1Sc1nc(Nc2cccc(Cl)c2)nc(N2CCOCC2)n1,0.8,8.4*,0.8,23,20,1.5,15596*,1596,+
COCc1nnc(SCC(=O)NCc2ccccc2)n1-c1ccccc1,0.6,0.088,0.9,44,14,0.59,/,/,/
SMILES,CYP2C19 act,D1 mod,CYP2C9 act,CYP2C19 inh,CYP2C9 inh,hDAT+cocaine,D1 mod confirm,D1 no dopamine,Isoprot counter
CCCCc1nc(NCCN2CCOCC2)c(C#N)c2c1COC(C)(C)C2,0.7,5.8*,0.3,28,69*,2.6*,11452*,1780,+
CCCCN(C(=O)Cc1cccs1)c1nnc(-c2cccnc2)s1,/,/,/,/,/,0.37,/,/,/
OC[C@H]1O[C@@H](n2cnc3c(Nc4ccccc4)ncnc32)[C@H](O)[C@@H]1O,/,6.6*,/,/,/,0.14,7048*,/,+
CCN1C(=O)N[C@@H](c2cccc(C(F)(F)F)c2)[C@@H](C(=O)OC)[C@H]1C,/,/,/,/,/,0.57,/,/,/
Nc1sccc1C(=O)c1ccccc1,1.1,0.089,0.9,-11,10,0.013,/,/,/
CC(C)(C)c1ccc(C(=O)NNC(=O)c2cccc(Br)c2)cc1,1.1,/,1.3,-11,-31,0.035,/,/,/
CCc1ccc(-c2cn3nc(C)c(C)nc3n2)cc1,/,/,/,/,/,1,/,/,/
CC(=O)c1cccc(NC(=O)CCNS(=O)(=O)c2cccc3nsnc23)c1,0.9,-0.067,1.1,5,-9,-0.61,/,/,/
CCOc1ccc(C(=O)OCn2nnc3ccccc3c2=O)cc1OC,0.9,16*,1.1,5,-5,-1.6,23528*,1684,+
OCCOc1nnnn1-c1ccccc1,1,/,0.9,-3,10,0.12,/,/,/
C#CCNc1nc(CC)nc2c1nnn2Cc1ccccc1F,0.5,5.9*,0.9,52*,10,1.2,15288*,1616,+
COc1ccc(CNC(=O)Cn2cc([N+](=O)[O-])nc2C)cc1,1.2,/,1.2,-15,-21,-0.1,/,/,/
C=CCNc1ncnc2c1cnn2-c1ccc(C)cc1C,0.7,-1.3,0.9,30,10,-0.0013,/,/,/
CN=Cc1c(NC)nc2c(C)cccn2c1=O,1,/,1,-5,-3,-0.018,/,/,/
Cc1nc2nc(C)n(-c3ccccc3)c2s1,1,15*,1,-1,2,2,21228*,1820,+
Cc1ccccc1OC(=O)n1c(=S)oc2cc(Cl)ccc21,0.9,/,0.5,7,48,0.61,/,/,/
CC(C)Nc1nc(NC(C)C)nc(N(C)C#N)n1,1,16*,0.9,0,12,0.49,21628*,1804,+
COC(=O)c1c(NC(=O)Cc2cccs2)sc(C)c1C,0.4,15*,0.6,62*,36,-0.93,11876*,1564,+
COc1cc(C(=O)N2CCN(c3cc(Cl)ccc3Cl)CC2)cc(OC)c1OC,1.1,6.5*,0.4,-12,62*,-0.011,10496*,1588,+
COc1nc(NCCC2=CCCCC2)nc(OC)n1,0.8,7.2*,0.8,17,20,-0.3,8312*,1712,+
